Data on 38 compounds can be found in PubChem BioAssay (NCATS).

Assay [1] deals with Glutathione peroxidase 1 (Homo sapiens) (UniProt P07203). Description: Primary qHTS Assay for Inhibitors of Recombinant Selenoprotein Glutathione Peroxidase 1 (GPX1) (AID 1845191). Note: nearly all actives have a fitted effect of over 65% in size. The procedure, abridged:
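NADPH consumption tracked by fluorescence at 340/450 nm between t=0 and t=15 min, room temperature. Final mix: 10 nM GPX1, 100 nM glutathione reductase, 1 mM GSH, 0.5 mM NADPH, 0.5 mM cumene hydroperoxide, 0.01% BSA; 30 min compound–enzyme preincubation.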

Assay [2] concerns the target Phospholipid hydroperoxide glutathione peroxidase GPX4 (Homo sapiens) (UniProt P36969). Put plainly: Primary qHTS Assay for Inhibitors of Recombinant Selenoprotein Glutathione Peroxidase 4 (GPX4) (AID 1845192). Note: nearly all actives have a fitted effect of over 65% in size. The procedure, abridged: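 NADPH consumption followed by fluorescence at 340/450 nm, t=0 and after 15 min at room temperature. Reaction started with cumene hydroperoxide (0.5 mM final) after 30 min compound–GPX4 preincubation; final 200 nM GPX4, 100 nM GR, 1 mM GSH, 0.5 mM NADPH.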

Assay [3] addresses Luciferin 4-monooxygenase (Photinus pyralis) (UniProt P08659). Description: Primary firefly luciferase (FLuc) qHTS assay for identification of artifact compounds. (AID 1845220). Note: nearly all actives have a fitted effect of over 60% in size. In short, it runs like this: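 FLuc 10 nM; luciferin 10 uM; ATP 10 uM; Tris-acetate pH 7.6, Mg-acetate 10 mM; 15 min RT preincubation; 5 min reaction; luminescence.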
(In general: qHTS replaces the single test concentration by a dilution series.)

The nature of assay [4]: Primary fluorescence-based thiol-reactive (MSTI) qHTS assay for identification of artifact compounds. (AID 1845221).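 Note: series mostly up to about 54 µM; thiol-reactive compounds lower the probe fluorescence signal; nearly all actives have a fitted effect of over 65% in size.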 The procedure, abridged: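 MSTI probe at 4 uM final in 2% DMSO/PBS pH 7.4; compounds, 1 h at room temperature in dark. Fluorescence Ex/Em 525/598 nm, normalised to Acetyl-MSTI and MSTI, fitted to 4-parameter Hill.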
In assay [5] the test system is Nanoluciferase (engineered Oplophorus gracilirostris luciferase). Description: Primary Nanoluciferase (NLuc) qHTS assay for identification of artifact compounds. (AID 1845222).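 Note: NLuc secreted into diluted conditioned medium of S16 cells; series mostly up to about 54 µM.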 In short, it runs like this:
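NLuc from S16 cell medium (1:55) plus test compounds, 15 min, room temperature. Luminescence after Nano-Glo (1:100) addition, 5 min.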

A short description of assay [6]: Primary redox qHTS assay for identification of artifact compounds. (AID 1845223). The procedure, abridged: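 Redox-cycling detection via DTT (250 uM final) oxidation coupled to Amplex Red (25 uM)/HRP (250 mU/mL) in HBSS. 15 min preincubation plus 30 min after DTT, room temperature. Ex/Em 525/598 nm; 4-parameter Hill fit against DMSO and 10 uM DA3003.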

Results filed as inconclusive are left out. Calls of active or inactive are those of the source. Calls come from the whole dose curve; as a rule, active = well fitted curve in the direction sought with a large enough effect; inconclusive = small, poorly fitted or top-dose-only effect, or another doubt; inactive = no such curve, though single readings can be large; an effect the other way counts as inactive or inconclusive.

Chain of Glutathione peroxidase 1 (Homo sapiens) (P07203 whole entry, looked up): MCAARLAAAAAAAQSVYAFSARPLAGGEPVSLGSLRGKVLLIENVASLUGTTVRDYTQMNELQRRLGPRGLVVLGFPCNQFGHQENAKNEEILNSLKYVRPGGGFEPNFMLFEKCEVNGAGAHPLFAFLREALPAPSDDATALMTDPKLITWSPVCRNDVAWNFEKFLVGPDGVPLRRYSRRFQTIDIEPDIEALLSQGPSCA
Chain of Phospholipid hydroperoxide glutathione peroxidase GPX4 (Homo sapiens) (P36969 whole entry, looked up): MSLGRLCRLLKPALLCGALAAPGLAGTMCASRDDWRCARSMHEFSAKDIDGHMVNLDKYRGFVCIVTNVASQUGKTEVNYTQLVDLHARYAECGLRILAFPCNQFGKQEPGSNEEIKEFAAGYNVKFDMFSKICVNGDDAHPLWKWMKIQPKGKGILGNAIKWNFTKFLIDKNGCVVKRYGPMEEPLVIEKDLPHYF

For `C[C@@H](CN1CCC(Cc2ccccc2)CC1)[C@@H](O)c1ccc(O)cc1`, the Potency entry in assay [1] and in assay [2] was “inactive” throughout.
`O=C(OCc1ccccc1)c1ccccc1`: the Potency result in assay [1] and in assay [2] was “inactive” throughout.
As for `C=CC(N)CCC(=O)O` (centres undefined), the Potency result in assay [1] and in assay [2] was “inactive” in each case.
Take `C#C[C@]1(O)CC[C@H]2[C@@H]3CCC4=Cc5oncc5CC4(C)[C@H]3CCC21C` (some centres undefined): the Potency result in assay [1] and in assay [2] was “inactive” throughout.
As to `O=C(O)c1cc(=O)c2ccccc2[nH]1`, the Potency entry in assay [1] and in assay [2] was “inactive” each time.
Regarding `Clc1ccc(N2CCN(Cc3cc4ccccn4n3)CC2)cc1`, the Potency entry in assay [1] and in assay [2] was “inactive” throughout.
Turning to `[O-][n+]1ccccc1SSc1cccc[n+]1[O-]`, the Potency entry in assay [1] and in assay [2] was “inactive” throughout.
Turning to `Cn1cc(C2=C(c3ccc(Cl)cc3Cl)C(=O)NC2=O)c2ccccc21`, the Potency entry in assay [1] and in assay [2] was “inactive” in each case.
As to `NC(CCCP(=O)(O)O)C(=O)O` (centres undefined), the Potency result in assay [1] and in assay [2] was “inactive” throughout.
As for `O=C(/C=C/c1ccc(O)c(O)c1)OCCc1ccccc1`, the Potency result in assay [1] and in assay [2] was “inactive” each time.
Consider `Fc1ccc(C(OCCCc2cnc[nH]2)c2ccc(F)cc2)cc1`, for which the Potency result in assay [1] and in assay [2] was “inactive” throughout.
Take `N#C/C(=C\c1ccc(-c2cc(Cl)ccc2Cl)o1)C(=O)Nc1cccc2ncccc12`: the Potency result in assay [1] and in assay [2] was “inactive” each time.
Regarding `O=C(CCc1ccncc1)NNC(=O)N1Cc2ccccc2Oc2ccc(Cl)cc21`, the Potency result in assay [1] and in assay [2] was “inactive” in each case.
For `CCCCCCCCCCCCCCCCCCN(CCCCCCCCCCCCCCCCCC)CCCN(CCO)CCO`, the Potency entry in assay [1] and in assay [2] was “inactive” each time.
Turning to `O=C1NCc2c1c1c3ccccc3[nH]c1c1[nH]c3ccccc3c21`, the Potency result in assay [1] and in assay [2] was “inactive” in each case.
For `NC(=S)c1ccc[n+]([C@@H]2O[C@@H](COP(=O)([O-])OP(=O)(O)OC[C@H]3O[C@@H](n4cnc5c(N)ncnc54)[C@H](OP(=O)(O)O)[C@@H]3O)C(O)C2O)c1` (some centres undefined), the Potency entry in assay [1] and in assay [2] was “inactive” in each case.
`COC(=O)c1c(C)[nH]c(C)c1C(=O)c1ccccc1Cc1ccccc1`: the Potency entry in assay [1] and in assay [2] was “inactive” each time.
As to `CCN(CC)c1ncnc2c1ncn2[C@@H]1O[C@H](COP(=O)(O)OP(=O)(O)C(Br)(Br)P(=O)(O)O)[C@@H](O)[C@H]1O`, the Potency entry in assay [1] and in assay [2] was “inactive” each time.
`COc1ccccc1CNCCCCCCNCCCCCCCCNCCCCCCNCc1ccccc1OC`: the Potency result in assay [1] and in assay [2] was “inactive” in each case.
In the case of `COc1cc2c3cc1Oc1cc(ccc1O)C[C@@H]1c4c(cc(OC)c(O)c4Oc4ccc(cc4)C[C@@H]3N(C)CC2)CC[N+]1(C)C`, the Potency result in assay [1] and in assay [2] was “inactive” throughout.
Turning to `Nc1nc(OCC2CCCCC2)c2[nH]cnc2n1`, the Potency result in assay [1] and in assay [2] was “inactive” each time.
For `Nc1nc(Nc2ccccc2)nc2c1ncn2[C@@H]1O[C@H](CO)[C@@H](O)[C@H]1O`, the Potency result in assay [1] and in assay [2] was “inactive” throughout.
For the compound `O=c1[nH]c2ccccc2n1CCCN1CCN(C(c2ccccc2)c2ccccc2)CC1`, the Potency result in assay [1] and in assay [2] was “inactive” each time.
On to `COc1cc(OC)c(/C=C2/C(=O)Nc3ccccc32)c(OC)c1`, for which the Potency entry in assay [1] and in assay [2] was “inactive” each time.
`COC1=C(OC)C(=O)c2ccccc2C1=O`: the Potency entry in assay [1] and in assay [2] was “inactive” in each case.
As to `N[C@H](CCCP(=O)(O)O)C(=O)O`, the Potency entry in assay [1] and in assay [2] was “inactive” each time.
For `CN(C)CCC(c1ccc(Cl)cc1)c1ccccn1` (centres undefined), the Potency result in assay [1] and in assay [2] was “inactive” each time.
On to `CNC(=O)c1c(I)c(NC(=O)CCCCC(=O)Nc2c(I)c(C(=O)O)c(I)c(C(=O)NC)c2I)c(I)c(C(=O)O)c1I`, for which the Potency entry in assay [1] and in assay [2] was “inactive” throughout.
For `CC(C)(C=O)Cc1cc(C(C)(C)C)c(O)c(C(C)(C)C)c1`, the Potency result in assay [1] and in assay [2] was “inactive” in each case.
Take `Nc1nc2c(ncn2[C@@H]2O[C@H](CO)[C@@H](O)[C@@H]2O)c(=O)[nH]1`: the Potency result in assay [1] and in assay [2] was “inactive” throughout.
`C[N+](C)(C)CCOP(=O)(O)OP(=O)([O-])OC[C@H]1O[C@@H](n2ccc(N)nc2=O)[C@H](O)[C@@H]1O`: the Potency result in assay [1] and in assay [2] was “inactive” in each case.
As to `O=C(Nc1ccc2c(c1)CCN(Cc1ncn[nH]1)C2)c1ccccc1-c1ccc(C(F)(F)F)cc1`, the Potency result in assay [1], in assay [2], in assay [3] and in assay [5] was “inactive” in each case. In addition, the call in assay [4] and in assay [6] was inactive.
As for `CCCCN(CC)c1nc(C)nc2c1c(C)cn2-c1c(C)cc(C)cc1C`, the Potency entry in assay [1], in assay [2], in assay [3] and in assay [5] was “inactive” in each case. Moreover, the result in assay [4] and in assay [6] was inactive.
Consider `COc1ccc(/C=C/c2nc(NCCCN(C)C)c3ccccc3n2)cc1`, for which the Potency entry in assay [1] and in assay [2] was “inactive” in each case.
With `CC(C)CC(NP(=O)(O)O[C@@H]1O[C@@H](C)[C@H](O)[C@@H](O)[C@H]1O)C(=O)NC(Cc1c[nH]c2ccccc12)C(=O)O` (some centres undefined), the Potency result in assay [1] and in assay [2] was “inactive” in each case.
As to `N=c1ccn2c(n1)O[C@H]1[C@H](O)[C@@H](CO)O[C@H]12`, the Potency entry in assay [1] and in assay [2] was “inactive” throughout.
As to `O=C(O)CC1CCCc2ccccc2C1O` (centres undefined), the Potency entry in assay [1] and in assay [2] was “inactive” throughout.
On to `N.N.N.N.N.N.N.N.N.N.N.N.N.N.O.O.[Ru+4].[Ru+5].[Ru+5]`, for which the Potency result in assay [1] and in assay [2] was “inactive” in each case.
